Assay results reported in a collection of fitness landscapes (doi:10.1016/j.celrep.2020.107928).
The full ranking holds about 81,000 sequences; the median of “one-hybrid fitness for binding NBS DNA” is about -0.1, and the highest 2% start at about 0.36. For the sample, the highest values were picked, then their nearest neighbours and some sequences at random.

B1: Caulobacter ParB omega fusion; a variant is named by its letters at X, in order, B8GW30 (parent)
chain: MESVVVGEPGMSEGRRGLGRGLSALLGEVDAAPAQAPGEQLGGSREAPIEILQRNPDQPRRTFREEDLEDLSNSIREKGVLQPILVRPSPDTAGEYQIVAGERAWRAAQRAGLKTVPIMVRELDDLAVLEIGIIENVQRADLNVLEEALSYKVLMEKFERTQENIAQTIGKSXSHVANXMRLLXLPDEVQSYLVSGELTAXHARAIAAAADPVALAKQIIEGGLSVRETEALARKAPNLSAGKSKGGRPPRVKDTDTQALESDLSSVLGLDVSIDHRGSTGTLTITYATLEQLDDLCNRLTRGI

Variants of: B1
Experiment: one-hybrid fitness for binding NBS DNA (the Noc-binding site; scaled: cognate 1, non-cognate 0); higher = stronger binding
Conditions: with NBS DNA site
In short: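 On M9-minus-histidine containing 0.1 mM IPTG and 5 mM 3-AT, E. coli USO cells with a HIS3 reporter, site 19 bp from the promoter, grew 48 hours at 37°C to select Caulobacter ParB libraries randomised at four specificity codons. Plasmids from before and after were Illumina-sequenced, with three replicate libraries pooled and variants under 10 reads left out. Fitness is the log change in variant-to-wild-type read ratio, rescaled against cognate and non-cognate.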

Variant | one-hybrid fitness for binding NBS DNA
VTLY | ≤ 0.2
TYNS | ≤ 0.2
QTTI | ≤ 0.2
HNLL | ≤ 0.2
CGRS | ≤ 0.2
WGSW | ≤ 0.2
SGTG | ≤ 0.2
DHMC | ≤ 0.2
QRPE | ≤ 0.2
EVQC | ≤ 0.2
LFWV | ≤ 0.2
RKRH | 0.429
RKDN | ≤ 0.2
RKIR | 0.384
RKPR | ≤ 0.2
RKYH | 0.228
RKPS | ≤ 0.2
RKIP | ≤ 0.2
RKNH | 0.335
RKDH | 0.401
RPIR | ≤ 0.2
RKRD | ≤ 0.2
RKIS | 0.403
SRFC | ≤ 0.2

Variant | one-hybrid fitness for binding NBS DNA
FDKC | ≤ 0.2
SRTT | ≤ 0.2
PLES | ≤ 0.2
WGAE | ≤ 0.2
WTLY | ≤ 0.2
RKLD | ≤ 0.2
RKLP | ≤ 0.2
RKLS | 0.496
ISNA | ≤ 0.2
YLVK | ≤ 0.2
QWGI | ≤ 0.2
QRNA | 0.632
QANA | 0.257
QHNA | 0.294
QPDA | ≤ 0.2
QRDA | 0.394
TKKF | ≤ 0.2
TGPI | ≤ 0.2
SSSR | ≤ 0.2
GRQQ | ≤ 0.2
PLWH | ≤ 0.2
KPII | ≤ 0.2
RDGI | ≤ 0.2
NLSK | ≤ 0.2

Variant | one-hybrid fitness for binding NBS DNA
QAKN | 0.356
QAKQ | 0.408
QAKP | ≤ 0.2
QAVQ | 0.32
QAKH | 0.541
QAKS | 0.618
QARQ | 0.332
QAVS | 0.226
QAKD | ≤ 0.2
CHHT | ≤ 0.2
ELRT | ≤ 0.2
KKYT | 0.249
KHQT | ≤ 0.2
KKNT | 0.425
KKAT | 0.309
KKNN | ≤ 0.2
KKQT | 0.393
KKDT | ≤ 0.2
KKRT | 0.381
KKQP | ≤ 0.2
YQVF | ≤ 0.2
LPAV | ≤ 0.2
QGMS | ≤ 0.2
PQVE | ≤ 0.2

Variant | one-hybrid fitness for binding NBS DNA
PMPS | ≤ 0.2
FPGC | ≤ 0.2
QINT | 0.462
QIDT | ≤ 0.2
QFNT | ≤ 0.2
QSDT | 0.32
QSNT | 0.476
QCNT | 0.569
QLNN | ≤ 0.2
QLDT | 0.249
QPNT | ≤ 0.2
QINH | ≤ 0.2
QSND | ≤ 0.2
QLNT | 0.45
MQSN | ≤ 0.2
EVQG | ≤ 0.2
AVQR | ≤ 0.2
DELG | ≤ 0.2
YHGF | ≤ 0.2
ENKN | ≤ 0.2
PKSC | ≤ 0.2
EETG | ≤ 0.2
PKIC | ≤ 0.2
QHNT | 0.49

Variant | one-hybrid fitness for binding NBS DNA
QCDT | 0.369
QADT | 0.287
QAND | ≤ 0.2
QPDT | ≤ 0.2
QFDT | ≤ 0.2
QHNH | 0.297
QHDT | 0.344
QANT | 0.462
SMIR | ≤ 0.2
HYMR | ≤ 0.2
SMAM | ≤ 0.2
VWNK | ≤ 0.2
TTMW | ≤ 0.2
QTDN | ≤ 0.2
QTYP | ≤ 0.2
QTRP | 0.401
QTDD | ≤ 0.2
QPRD | ≤ 0.2
QCRD | 0.384
QTRN | 0.543
QTYD | ≤ 0.2
QTRD | 0.379
QSRD | 0.219
QTYN | ≤ 0.2

Variant | one-hybrid fitness for binding NBS DNA
AYPY | ≤ 0.2
GIDC | ≤ 0.2
TRKM | 0.216
LSKY | ≤ 0.2
CYIS | ≤ 0.2
NMYI | ≤ 0.2
PGKG | ≤ 0.2
REGE | ≤ 0.2
SGQC | ≤ 0.2
TFKE | ≤ 0.2
GTES | ≤ 0.2
WLDV | ≤ 0.2
QYEV | ≤ 0.2
CNVT | ≤ 0.2
ADWS | ≤ 0.2
MSTF | ≤ 0.2
QTYH | 0.271
QTRH | 0.695
VRKE | ≤ 0.2
VCRT | ≤ 0.2
VRVT | ≤ 0.2
VRDT | ≤ 0.2
VRKT | 0.393
VRYT | 0.225

Variant | one-hybrid fitness for binding NBS DNA
VCNT | ≤ 0.2
VCKT | ≤ 0.2
VRRT | 0.432
VRNT | 0.374
FQNR | ≤ 0.2
ARIY | ≤ 0.2
LLCL | ≤ 0.2
RTHN | ≤ 0.2
RIHT | 0.532
RHHK | ≤ 0.2
RHHT | 0.419
RTHP | ≤ 0.2
RNHT | ≤ 0.2
RTHT | 0.57
RSHT | 0.402
RIHF | ≤ 0.2
RIHY | ≤ 0.2
RGHT | ≤ 0.2
TCRD | ≤ 0.2
THRD | ≤ 0.2
YERR | ≤ 0.2
FARS | ≤ 0.2
YKWR | ≤ 0.2
GHSC | ≤ 0.2

Variant | one-hybrid fitness for binding NBS DNA
LSHC | ≤ 0.2
RCHT | 0.538
RPHT | ≤ 0.2
RAHQ | ≤ 0.2
RFHT | 0.263
RAHK | ≤ 0.2
RMHT | 0.448
RMHP | ≤ 0.2
RAHT | 0.427
RMHH | ≤ 0.2
AGWC | ≤ 0.2
CVAV | ≤ 0.2
ANSI | ≤ 0.2
SVIN | ≤ 0.2
CNSM | ≤ 0.2
QFAG | ≤ 0.2
QFYR | ≤ 0.2
QFKH | ≤ 0.2
QFKR | 0.595
QFDR | ≤ 0.2
QFFR | 0.439
QFFG | 0.554
QFAR | ≤ 0.2
QFYG | ≤ 0.2

Variant | one-hybrid fitness for binding NBS DNA
QFRR | 0.441
QFFS | ≤ 0.2
QFVR | ≤ 0.2
KDMM | ≤ 0.2
CVAL | ≤ 0.2
PSKH | ≤ 0.2
NIHC | ≤ 0.2
ILDT | ≤ 0.2
GHDG | ≤ 0.2
QTVH | 0.247
QTVS | 0.406
QTKS | 0.783
QTKH | 0.744
QTKD | 0.398
DTKS | ≤ 0.2
NTKH | ≤ 0.2
NTKS | ≤ 0.2
QPKD | ≤ 0.2
QTVD | ≤ 0.2
LKPK | ≤ 0.2
HFKG | ≤ 0.2
MFQS | ≤ 0.2
CVRD | ≤ 0.2
CFTS | ≤ 0.2

Variant | one-hybrid fitness for binding NBS DNA
THAL | ≤ 0.2
VGWS | ≤ 0.2
YYSE | ≤ 0.2
CALW | ≤ 0.2
QTKN | 0.56
QTKP | 0.41
QTVP | ≤ 0.2
QTVN | ≤ 0.2
QCKP | 0.332
MGCR | ≤ 0.2
YYNE | ≤ 0.2
KRKG | 0.234
SVHI | ≤ 0.2
PNPM | ≤ 0.2
QLHN | ≤ 0.2
QAHH | ≤ 0.2
QAHS | 0.398
QLHS | 0.373
QAHN | ≤ 0.2
QMHS | 0.451
QHHD | ≤ 0.2
QLHD | ≤ 0.2
QMHH | 0.221
QMHD | ≤ 0.2

Variant | one-hybrid fitness for binding NBS DNA
QHHH | 0.214
QHHS | 0.386
HRHV | ≤ 0.2
IEST | ≤ 0.2
VWYL | ≤ 0.2
EEFL | ≤ 0.2
ILLI | ≤ 0.2
QSHS | 0.381
QCHS | 0.502
QIHS | 0.281
QPHS | ≤ 0.2
QSHN | ≤ 0.2
QSHH | ≤ 0.2
CANC | ≤ 0.2
RDTV | ≤ 0.2
RRTH | 0.509
RRTP | ≤ 0.2
RCTY | ≤ 0.2
RCTH | 0.237
RRTS | 0.661
RRTN | 0.339
RRTY | 0.378
RSTY | ≤ 0.2
RRTD | ≤ 0.2

Variant | one-hybrid fitness for binding NBS DNA
SLHR | ≤ 0.2
ENTM | ≤ 0.2
LGQD | ≤ 0.2
KSNT | ≤ 0.2
PNLF | ≤ 0.2
YVMG | ≤ 0.2
DWYR | ≤ 0.2
LYTY | ≤ 0.2
QAAG | ≤ 0.2
APTR | ≤ 0.2
RCHH | 0.219
PNAR | ≤ 0.2
IYLD | ≤ 0.2
QRCC | 0.389
QCCC | ≤ 0.2
QSCM | ≤ 0.2
QCCM | ≤ 0.2
QRCG | 0.343
QSCC | ≤ 0.2
QRCN | 0.397
QRCE | 0.223
QRCM | 0.397
QCCN | ≤ 0.2
QRCH | 0.52

Variant | one-hybrid fitness for binding NBS DNA
QRCF | 0.275
LFGC | ≤ 0.2
DFND | ≤ 0.2
HHDK | ≤ 0.2
NKRM | ≤ 0.2
EPHG | ≤ 0.2
TMRV | ≤ 0.2
KINT | ≤ 0.2
AVTK | ≤ 0.2
QSFM | ≤ 0.2
YMRR | ≤ 0.2
QGHN | ≤ 0.2
AHIF | ≤ 0.2
DQPR | ≤ 0.2
VTFK | ≤ 0.2
PKYY | ≤ 0.2
QRCP | 0.249
QRCD | 0.237
QRCS | 0.693
QRCQ | 0.382
QSCQ | ≤ 0.2
